Laboratory results from PubChem BioAssay (NCI).
Compounds without any hit were thinned out: in the full panel of roughly 83,000, 20% have a hit.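 Compound tested at a single concentration for 48 hours in 96-well plates; a percent growth value below 10 was scored as active.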 A number with no mark means an inactive call. The source made the active and inactive calls.

Key:
Experiment in all cases: NCI-60 one-dose screen, 48 h (100 = growth as untreated, 0 = no growth, -100 = all killed)
[1] = system: NCI-H322M lung; settings: 10 µM unless noted
[2] = system: HOP-62 NSCLC; settings: 10 µM unless noted
[3] = system: HOP-92 NSCLC; settings: 10 µM unless noted
[4] = system: NCI-H522 lung; settings: 10 µM unless noted
[5] = system: A549/ATCC NSCLC; settings: 10 µM unless noted
[6] = system: COLO 205 colon; settings: 10 µM
[7] = system: PC-3 prostate; settings: 10 µM unless noted
[8] = system: CAKI-1 renal; settings: 10 µM unless noted
[9] = system: A498 renal; settings: 10 µM unless noted
[10] = system: CCRF-CEM leukemia; settings: 10 µM unless noted
[11] = system: OVCAR-8 ovarian; settings: 10 µM unless noted
[12] = system: SK-OV-3 ovarian; settings: 10 µM unless noted
[13] = system: SNB-19 CNS; settings: 10 µM unless noted
[14] = system: EKVX NSCLC; settings: 10 µM unless noted
[15] = system: OVCAR-4 ovarian; settings: 10 µM unless noted
[16] = system: HT29 colon; settings: 10 µM unless noted
[17] = system: TK-10 renal; settings: 10 µM unless noted
[18] = system: HS 578T breast; settings: 10 µM unless noted

| Structure (SMILES) | growth [1] | growth [2] | growth [3] | growth [4] | growth [5] | growth [6] | growth [7] | growth [8] | growth [9] | growth [10] | growth [11] | growth [12] | growth [13] | growth [14] | growth [15] | growth [16] | growth [17] | growth [18] |
| --- | --- | --- | --- | --- | --- | --- | --- | --- | --- | --- | --- | --- | --- | --- | --- | --- | --- | --- |
| O=C(CCc1ccco1)NC1CCN(CC2(c3ccc(Cl)cc3)CCC2)CC1 | 34.7% | 39.3% | -21.9% (active) | -22.2% (active) | 8.74% (active) | -30% (active) | 1.34% (active) | 5.62% (active) | -15% (active) | 6.1% (active) | 12.2% | 13.8% | – | – | – | – | – | – |
| O=C(CC1(O)C(=O)Nc2ccc(F)cc21)c1ccc(C(=O)NCC2CCC3(CC2)OOC2(CCCCC2)OO3)cc1 (stereo unspecified) | 94.6% | -14.4% (active) | -65.3% (active) | – | – | 33.7% | 44.2% | -15.9% (active) | 65% | -32.1% (active) | – | 91.1% | 80.2% | -29.9% (active) | 65.6% | – | – | – |
| Cn1cnnc1[S-].[Au+].c1ccc([PH+](c2ccccc2)c2ccccc2)cc1 | 89% | 25.1% | – | -75% (active) | 78.8% | -10% (active) | – | 23.6% | 64.7% | 1.22% (active) | 20.3% | – | 11.4% | 60.7% | 38.9% | 39.8% | -44.5% (active) | 49.2% |
| CC(=O)O[C@@H]1C2=C(C)C3(CC3)[C@@](C)(O)C(=O)C2=C[C@@]1(C)CO | -5.44% (active) | -10.1% (active) | -21.1% (active) | -36.6% (active) | 6.08% (active) | – | 6.46% (active) | 3.26% (active) | – | 10.9% | 7.82% (active) | – | 7.37% (active) | 13.6% | – | – | – | -9.28% (active) |
